The test system of the experiment is HL-1. Briefly: cardiomyocyte survival under oxidative or metabolic stress – cell-based, panel, H9c2 and HL-1, ATP luminescence, set 2, SAR follow-up (AID 651871).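 Further: cells exposed to stressor for 2 h before ATP readout; reference of the scale not given here.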 The note with it: H9c2/HL-1 cardiomyocytes, 2-deoxyglucose stress, with 2-deoxyglucose, run 12, at 19.8 µM (top of the series).

Each structure is given as a SMILES string.

Turning to `COc1ccc2c(c1OC)C(=O)N1c3ccccc3C(=O)N(Cc3cccc(Cl)c3Cl)C21` (stereo unspecified), the activity (protection/inhibition) amounted to 51%.

Source of the values: PubChem BioAssay AID651871 (Sanford-Burnham Center for Chemical Genomics, 2012).
